biological target: CMYA5; experiment: pooled miR-30 sensor sort-seq; sequence = guide strand; conditions: shRNA
Note: reference of the scale not given here.

Sequence	sensor-assay potency score (higher = more potent)
TTTCTAACACTAGATTTCCTTC	-0.717
TTCGATAGCTCTGACTCTCTGA	0.415
TTACTTCTTGATCATCTTGTGG	-0.871

biological target: CNGA4; experiment: as above; conditions: shRNA

Sequence	sensor-assay potency score (higher = more potent)
TAAGCAATCTTAAGTGCGCTGG	0.0217
TTCTGAAAGATCTGCACCCGGC	-0.677
ATAACCGTGCTGCAAGTCGGGG	-1.46
TAACCGTGCTGCAAGTCGGGGA	-0.253
TTCACCTGGTGAGTAGGTCTGG	-0.244
TTGATGTTGGCTGTGCGGCGGT	-0.481
TAGATGACAGAGCTCATGCTAC	-0.751
ATGATGTACATCTCTTGGCCAA	-1.02
TTGTAGATGACAGAGCTCATGC	-0.748
TGCTTGTGGATACTCGCTCAGC	-1.17
TACCAGTCAATAACTCGCCGCT	0.117
TTCAGCAGGATCTCACGTCCTT	0.0798
TCTCGGATGATGTACATCTCTT	-0.967
TAGGTCTGAATAACCTAGGCTC	-0.534
TCGTTGGTCATCTTCTTGTTGA	-0.985
TACCTCGTTGGTCATCTTCTTG	-0.968
TATAGCAGGTCACTCGTGTAGT	-0.135
ACTGTAGTCAGTATCAGCGTGG	-0.617
TCGGATGATGTACATCTCTTGG	-1.02
TTCATGTTGTAGATGACAGAGC	-0.761
TAAGCTGTGCGGGTCTCTGTGC	-0.546
ATACCAGTCAATAACTCGCCGC	-0.942
TTCAATGCGGTAAGCAATCTTA	-0.691

biological target: CNGB1; experiment: as above; conditions: shRNA

Sequence	sensor-assay potency score (higher = more potent)
TACATCAGGTTGGTCAGCGGGT	-0.543
TCGCATGTCCTTTTTGTCCGTA	-0.378
TGGGCTGGTACTGACATCCTGG	-0.698
TTGACGTCTTGCGAGCTCTTGG	-0.581
TTTGAACTTGCAGCAGAGCATG	-1.2
TTGTAGTTCACGTCGATGGCGA	-0.201
TTTCTCTGTCCGCTCCTTGAAG	-0.823
TTCTCTTCTTCATAAGCTGGAA	-0.514
TTCATGTACTTCACCGTGCTGT	0.284
TAGGTAATCCATCAGCAGCCAG	-1.07
TTTCTCCAAACACAGATCCAGC	-1.37
TTCTTGCACACATAGTCGTTGG	-0.837
TTCACCGTGCTGTCCATGCAGC	-0.762
TTTGCTAACGATGTTGTAGTTC	0.184

Source: the OligoGym collection
